From the supplement of paper PMC10849652
Targets with a hit are over-represented here; the source holds about 8,800 in all. About 0.5% of all pairs of compound and target were hits.

Assays:
Test in all cases: log2 fold change, soluble protein after heating vs DMSO (PISA); higher = thermal stabilisation; K562 lysate, 10 uM; active = over 0.2 and 3.5 SD of the protein, either way, in both replicates (recomputed)
[1] = compound: Cc1cn(-c2cc(NC(=O)c3ccc(C)c(Nc4nccc(-c5cccnc5)n4)c3)cc(C(F)(F)F)c2)cn1 [nilotinib]
In short: (§1)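 Dounce homogenisation of K562 pellets in PBS pH 7.4 with 1 mM MgCl2 produced a crude extract, used at 1 mg/mL protein. Exposure to 10 μM compound lasted 30 min, and aliquots were then heated for 3 min across 48°C-58°C, pooled and brought to 0.5% NP-40 at 4°C. The supernatant after 21,000xg for 90 min was quantified by TMTpro 16plex LC-MS/MS with channel sums equalised. Duplicate values are given as log-two fold change in thermal stability relative to solvent controls.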

[2] = compound: Cc1nc(Nc2n[nH]c3c2CN(C(=O)N[C@H](CN(C)C)c2ccccc2)C3(C)C)c2sccc2n1
In short: as §1

[3] = compound: Cc1nc(Nc2ncc(C(=O)Nc3c(C)cccc3Cl)s2)cc(N2CCN(CCO)CC2)n1 [dasatinib]
In short: as §1

[4] = compound: Cc1ncc(-c2ccnc(Nc3ccc(S(C)(=O)=O)cc3)n2)n1C(C)C
In short: as §1

[5] = compound: Cn1cc(-c2ccc3c(c2)CCN3C(=O)Cc2cccc(C(F)(F)F)c2)c2c(N)ncnc21
In short: as §1

[6] = compound: Cn1cc(CNCC2CCN(c3ncc(C(=O)NO)cn3)CC2)c2ccccc21 [quisinostat]
In short: as §1

[7] = compound: Cn1cncc1[C@@](N)(c1ccc(Cl)cc1)c1ccc2c(c1)c(-c1cccc(Cl)c1)cc(=O)n2C [tipifarnib]
In short: as §1

[8] = compound: NC(=O)Nc1cc(-c2cccc(F)c2)sc1C(=O)N[C@H]1CCCNC1
In short: as §1

[9] = compound: NC1(c2ccc(-c3nc4ccn5c(=O)[nH]nc5c4cc3-c3ccccc3)cc2)CCC1
In short: as §1

[10] = compound: NCC(=O)Nc1ccc(-n2nc(C(F)(F)F)cc2-c2ccc3c(ccc4ccccc43)c2)cc1
In short: as §1

[11] = compound: O=C(CCCCCCC(=O)Nc1ccccc1)NO [vorinostat]
In short: as §1

[12] = compound: O=C(O)c1ccc2c(c1)nc(Nc1cccc(Cl)c1)c1ccncc12 [silmitasertib]
In short: as §1

[13] = compound: O=C1NC(=O)C(c2cnc3ccccn23)=C1c1cn2c3c(cc(F)cc13)CN(C(=O)N1CCCCC1)CC2
In short: as §1

[14] = compound: c1cn2cc(-c3ccc4cn[nH]c4c3)nc(Nc3ccc(N4CCOCC4)cc3)c2n1 [entospletinib]
In short: as §1

[15] = compound: NC(=O)c1cnc(N[C@@H]2CCCC[C@@H]2N)nc1Nc1cccc(-n2nccn2)c1
In short: as §1

Measured: log2 fold change

PIM1 isoform 2 (UniProt P11309)
Sequence of UniProt P11309 (P11309 whole entry, looked up): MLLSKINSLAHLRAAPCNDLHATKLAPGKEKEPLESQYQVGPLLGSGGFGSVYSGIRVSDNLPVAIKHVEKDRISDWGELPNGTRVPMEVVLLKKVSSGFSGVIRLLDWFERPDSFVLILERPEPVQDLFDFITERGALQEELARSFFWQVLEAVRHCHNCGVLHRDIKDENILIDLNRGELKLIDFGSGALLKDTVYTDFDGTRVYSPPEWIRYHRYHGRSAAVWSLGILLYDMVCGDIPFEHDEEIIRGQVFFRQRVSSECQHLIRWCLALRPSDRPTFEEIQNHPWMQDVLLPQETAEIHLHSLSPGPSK
inactive: [1] 0.059 | [2] -0.025 | [3] -0.033 | [4] 0.063 | [5] 0.112 | [6] -0.085 | [7] 0.061 | [8] 0.038 | [9] -0.146 | [10] 0.098 | [11] -0.188 | [12] 0.212 | [13] 0.019 | [14] 0.008

PHC1 (UniProt P78364)
inactive: [1] 0.054 | [2] 0.023 | [3] 0.087 | [4] -0.024 | [5] -0.049 | [6] -0.003 | [7] -0.02 | [8] 0.003 | [10] 0.042 | [13] 0.151 | [14] 0.073

PHF14 (UniProt O94880)
Sequence of UniProt O94880 (O94880 whole entry, looked up): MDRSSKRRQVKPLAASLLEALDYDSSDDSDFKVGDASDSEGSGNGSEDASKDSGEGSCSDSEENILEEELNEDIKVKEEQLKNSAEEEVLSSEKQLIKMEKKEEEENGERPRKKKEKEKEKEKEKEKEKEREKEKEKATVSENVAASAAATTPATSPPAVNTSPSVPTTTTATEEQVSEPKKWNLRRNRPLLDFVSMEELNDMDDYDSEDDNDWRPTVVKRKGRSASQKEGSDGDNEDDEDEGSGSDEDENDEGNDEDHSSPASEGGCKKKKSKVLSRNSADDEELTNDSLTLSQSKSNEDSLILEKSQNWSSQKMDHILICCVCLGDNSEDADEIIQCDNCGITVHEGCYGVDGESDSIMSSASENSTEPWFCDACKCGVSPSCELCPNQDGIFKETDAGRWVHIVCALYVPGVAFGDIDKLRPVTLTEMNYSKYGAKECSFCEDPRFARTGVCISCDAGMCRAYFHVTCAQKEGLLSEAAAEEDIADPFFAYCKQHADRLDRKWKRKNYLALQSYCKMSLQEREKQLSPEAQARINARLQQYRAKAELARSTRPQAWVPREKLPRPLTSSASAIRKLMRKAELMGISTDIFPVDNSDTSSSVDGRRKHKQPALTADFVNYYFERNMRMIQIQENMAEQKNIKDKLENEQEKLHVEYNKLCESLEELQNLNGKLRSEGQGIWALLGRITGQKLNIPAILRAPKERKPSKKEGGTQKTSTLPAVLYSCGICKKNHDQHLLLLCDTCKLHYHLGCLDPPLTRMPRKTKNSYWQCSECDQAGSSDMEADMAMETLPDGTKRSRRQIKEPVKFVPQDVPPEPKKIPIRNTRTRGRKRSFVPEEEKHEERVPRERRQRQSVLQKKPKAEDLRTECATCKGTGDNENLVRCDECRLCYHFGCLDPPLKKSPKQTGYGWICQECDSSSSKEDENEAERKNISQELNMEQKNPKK
inactive: [1] -0.127 | [2] -0.203 | [3] -0.1 | [4] 0.082 | [5] 0.085 | [7] 0.073 | [15] -0.077 | [10] -0.062 | [14] 0.039

PNPLA4 (UniProt P41247)
inactive: [3] 0.099 | [5] 0.194 | [6] 0.048 | [8] 0.037 | [10] -0.012 | [13] -0.093 | [14] -0.046

PRIMPOL (UniProt Q96LW4)
active: [11] -0.337
inactive: [1] 0.112 | [2] -0.089 | [3] 0.034 | [4] -0.15 | [5] -0.037 | [6] -0.039 | [7] 0.17 | [8] 0 | [9] -0.126 | [10] -0.03 | [12] 0.034 | [13] -0.028 | [14] 0.029

PPP2CA (UniProt E7ESG8)
inactive: [1] 0.025 | [2] -0.108 | [4] -0.232 | [7] 0.356

PUF60 isoform 2 (UniProt Q9UHX1)
Sequence of UniProt Q9UHX1 (Q9UHX1 whole entry, looked up): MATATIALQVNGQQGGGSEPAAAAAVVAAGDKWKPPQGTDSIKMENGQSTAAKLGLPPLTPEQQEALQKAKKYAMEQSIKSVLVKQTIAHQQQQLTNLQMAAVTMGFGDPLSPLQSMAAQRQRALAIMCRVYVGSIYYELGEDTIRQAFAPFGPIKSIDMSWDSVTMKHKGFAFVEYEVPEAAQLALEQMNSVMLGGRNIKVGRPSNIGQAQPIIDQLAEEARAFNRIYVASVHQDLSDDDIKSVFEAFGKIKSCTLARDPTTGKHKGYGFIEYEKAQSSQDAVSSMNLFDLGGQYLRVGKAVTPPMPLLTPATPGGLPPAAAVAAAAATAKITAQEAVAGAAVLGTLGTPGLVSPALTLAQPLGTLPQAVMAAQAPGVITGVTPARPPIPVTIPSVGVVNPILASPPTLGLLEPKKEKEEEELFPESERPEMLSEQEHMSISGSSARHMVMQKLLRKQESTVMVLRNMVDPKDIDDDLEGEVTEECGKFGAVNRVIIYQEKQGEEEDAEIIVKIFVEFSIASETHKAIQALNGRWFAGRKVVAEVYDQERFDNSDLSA
inactive: [1] -0.011 | [2] -0.027 | [4] 0.05 | [6] 0.013 | [7] 0.023 | [8] 0.017 | [15] -0.016 | [9] -0.184 | [10] -0.061 | [11] 0.23 | [12] 0.075 | [13] 0.026 | [14] 0.027

PPT2, A0A140T9Y1
inactive: [1] -0.054 | [2] 0.086 | [4] 0.089 | [7] 0.1

PRKD3 (UniProt O94806)
inactive: [1] 0.054 | [2] -0.086 | [4] -0.03 | [6] -0.014 | [7] 0.087 | [8] -0.174 | [15] 0.001 | [9] 0.054 | [10] -0.116 | [11] -0.182 | [12] 0.224 | [13] 0.076 | [14] 0.013

PECR (UniProt Q9BY49)
inactive: [14] 0.115

POLR2F (UniProt U3KPV3)
inactive: [3] -0.024 | [5] 0.038 | [14] -0.113

PICALM (UniProt H0YCY1)
inactive: [9] 0.013 | [11] 0.202 | [12] -0.07

PPP2R3C (UniProt Q969Q6)
inactive: [1] -0.139 | [2] 0.057 | [3] -0.061 | [4] -0.13 | [5] -0.009 | [7] 0.057 | [15] 0.038 | [9] 0.062 | [10] -0.019 | [11] -0.362 | [12] 0.086 | [14] 0.074

PLXND1 (UniProt Q9Y4D7)
inactive: [1] -0.006 | [2] 0.043 | [3] -0.045 | [4] 0.092 | [5] 0.013 | [6] -0.093 | [7] 0.014 | [8] -0.047 | [9] 0.094 | [11] -0.132 | [12] 0.174 | [13] 0.018

PYGO2 (UniProt Q9BRQ0)
inactive: [1] 0.01 | [2] 0.044 | [3] -0.028 | [4] 0.063 | [5] 0.004 | [6] 0.016 | [7] -0.02 | [8] -0.015 | [9] 0.029 | [11] 0.151 | [12] -0.067 | [13] -0.003
active: [14] 0.269

PDIA4, A0A499FI48
inactive: [3] -0.004 | [5] 0.044 | [6] -0.02 | [8] 0.164 | [13] 0.045

PPP2R5B (UniProt Q15173)
Sequence of UniProt Q15173 (Q15173 whole entry, looked up): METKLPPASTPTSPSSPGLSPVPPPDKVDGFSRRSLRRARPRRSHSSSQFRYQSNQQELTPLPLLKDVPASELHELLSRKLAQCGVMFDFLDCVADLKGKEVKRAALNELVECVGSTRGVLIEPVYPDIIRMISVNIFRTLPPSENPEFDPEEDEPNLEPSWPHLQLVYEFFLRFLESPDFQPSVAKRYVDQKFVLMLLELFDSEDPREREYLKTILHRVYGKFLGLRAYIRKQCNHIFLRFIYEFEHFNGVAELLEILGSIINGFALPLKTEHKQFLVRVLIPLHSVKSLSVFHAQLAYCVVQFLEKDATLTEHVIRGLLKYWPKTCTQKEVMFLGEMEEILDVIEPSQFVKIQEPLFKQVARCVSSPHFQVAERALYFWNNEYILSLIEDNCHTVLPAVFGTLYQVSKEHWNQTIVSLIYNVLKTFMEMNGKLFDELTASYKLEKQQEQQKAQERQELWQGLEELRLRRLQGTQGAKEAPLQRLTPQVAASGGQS
inactive: [3] 0.018 | [5] 0.021 | [6] 0.058 | [8] -0.025 | [15] 0.011 | [9] -0.015 | [10] 0.077 | [11] -0.075 | [12] -0.007 | [13] -0.065 | [14] 0.028

PPME1 (UniProt Q9Y570)
active: [11] -0.673
inactive: [3] 0.032 | [5] -0.08 | [15] 0.048 | [9] 0.027 | [12] 0.185 | [14] -0.063

PIK3CD (UniProt O00329)
Sequence of UniProt O00329 (O00329 whole entry, looked up): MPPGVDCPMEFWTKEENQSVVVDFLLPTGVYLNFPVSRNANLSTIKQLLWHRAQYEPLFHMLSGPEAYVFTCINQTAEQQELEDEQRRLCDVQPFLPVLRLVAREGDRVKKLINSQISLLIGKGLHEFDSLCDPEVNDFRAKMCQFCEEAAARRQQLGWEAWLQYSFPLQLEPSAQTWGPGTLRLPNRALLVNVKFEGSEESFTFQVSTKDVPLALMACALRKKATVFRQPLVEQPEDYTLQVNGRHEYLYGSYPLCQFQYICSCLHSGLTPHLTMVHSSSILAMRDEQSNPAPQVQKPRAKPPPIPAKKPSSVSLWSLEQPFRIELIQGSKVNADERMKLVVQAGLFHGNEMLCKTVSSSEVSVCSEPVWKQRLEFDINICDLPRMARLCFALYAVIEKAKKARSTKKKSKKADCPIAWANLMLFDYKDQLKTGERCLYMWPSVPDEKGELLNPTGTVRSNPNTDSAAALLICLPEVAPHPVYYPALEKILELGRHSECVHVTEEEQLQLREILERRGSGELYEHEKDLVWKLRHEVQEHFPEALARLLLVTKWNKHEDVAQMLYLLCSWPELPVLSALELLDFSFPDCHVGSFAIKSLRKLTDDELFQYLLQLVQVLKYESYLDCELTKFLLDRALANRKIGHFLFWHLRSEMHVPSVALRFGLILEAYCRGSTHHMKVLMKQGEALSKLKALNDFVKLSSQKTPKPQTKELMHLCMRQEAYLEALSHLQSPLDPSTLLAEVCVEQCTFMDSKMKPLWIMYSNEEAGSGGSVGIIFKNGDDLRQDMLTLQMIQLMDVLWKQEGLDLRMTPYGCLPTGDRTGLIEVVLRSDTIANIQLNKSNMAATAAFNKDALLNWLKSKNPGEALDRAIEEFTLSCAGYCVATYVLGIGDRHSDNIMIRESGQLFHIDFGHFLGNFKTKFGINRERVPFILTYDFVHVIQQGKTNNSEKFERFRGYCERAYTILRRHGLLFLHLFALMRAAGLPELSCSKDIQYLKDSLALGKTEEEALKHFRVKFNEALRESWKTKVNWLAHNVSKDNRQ
inactive: [1] 0.059 | [2] 0.006 | [4] 0.122 | [5] 0.151 | [6] -0.091 | [7] -0.053 | [8] 0.02 | [15] 0.001 | [9] 0.127 | [10] -0.059 | [12] 0.223 | [13] -0.004
active: [11] -0.516

PCBP2 (UniProt F8VRH0)
active: [11] -0.982
inactive: [1] -0.221 | [2] -0.532 | [4] -0.063 | [6] 0.034 | [7] -0.167 | [8] -0.059 | [15] 0.232 | [9] 0.003 | [12] -0.441 | [13] 0.006

PRKDC (UniProt P78527)
inactive: [1] -0.015 | [2] -0.01 | [4] 0.188 | [5] 0.038 | [6] -0.093 | [7] -0.011 | [8] 0.004 | [15] 0.123 | [9] -0.073 | [10] -0.089 | [13] 0.207 | [14] 0.013
active: [11] -0.426 | [12] 0.762

PHOSPHO2 (UniProt C9JD35)
inactive: [6] 0.073 | [8] -0.102 | [13] 0.004 | [14] 0.155

PHGDH, A0A286YFE1
inactive: [3] 0.086 | [5] 0.258 | [15] -0.29

PPP1R14C (UniProt Q8TAE6)
Sequence of UniProt Q8TAE6 (Q8TAE6 whole entry, looked up): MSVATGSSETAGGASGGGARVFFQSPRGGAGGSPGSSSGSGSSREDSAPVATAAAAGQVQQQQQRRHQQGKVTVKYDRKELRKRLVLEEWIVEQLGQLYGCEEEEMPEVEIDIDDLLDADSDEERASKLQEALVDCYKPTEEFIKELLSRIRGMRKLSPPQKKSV
inactive: [1] 0.075 | [2] -0.003 | [3] 0.105 | [4] -0.043 | [5] -0.173 | [7] 0.073 | [15] -0.184 | [10] -0.061 | [14] -0.046

PREP (UniProt H0Y5Y0)
inactive: [15] -0.087

PFN1 (UniProt I3L3D5)
inactive: [1] -0.009 | [2] -0.088 | [4] 0.108 | [7] 0.006 | [15] 0.04 | [14] -0.194

PPP1R12B isoform 6 (UniProt O60237)
Sequence of UniProt O60237 (O60237 whole entry, looked up): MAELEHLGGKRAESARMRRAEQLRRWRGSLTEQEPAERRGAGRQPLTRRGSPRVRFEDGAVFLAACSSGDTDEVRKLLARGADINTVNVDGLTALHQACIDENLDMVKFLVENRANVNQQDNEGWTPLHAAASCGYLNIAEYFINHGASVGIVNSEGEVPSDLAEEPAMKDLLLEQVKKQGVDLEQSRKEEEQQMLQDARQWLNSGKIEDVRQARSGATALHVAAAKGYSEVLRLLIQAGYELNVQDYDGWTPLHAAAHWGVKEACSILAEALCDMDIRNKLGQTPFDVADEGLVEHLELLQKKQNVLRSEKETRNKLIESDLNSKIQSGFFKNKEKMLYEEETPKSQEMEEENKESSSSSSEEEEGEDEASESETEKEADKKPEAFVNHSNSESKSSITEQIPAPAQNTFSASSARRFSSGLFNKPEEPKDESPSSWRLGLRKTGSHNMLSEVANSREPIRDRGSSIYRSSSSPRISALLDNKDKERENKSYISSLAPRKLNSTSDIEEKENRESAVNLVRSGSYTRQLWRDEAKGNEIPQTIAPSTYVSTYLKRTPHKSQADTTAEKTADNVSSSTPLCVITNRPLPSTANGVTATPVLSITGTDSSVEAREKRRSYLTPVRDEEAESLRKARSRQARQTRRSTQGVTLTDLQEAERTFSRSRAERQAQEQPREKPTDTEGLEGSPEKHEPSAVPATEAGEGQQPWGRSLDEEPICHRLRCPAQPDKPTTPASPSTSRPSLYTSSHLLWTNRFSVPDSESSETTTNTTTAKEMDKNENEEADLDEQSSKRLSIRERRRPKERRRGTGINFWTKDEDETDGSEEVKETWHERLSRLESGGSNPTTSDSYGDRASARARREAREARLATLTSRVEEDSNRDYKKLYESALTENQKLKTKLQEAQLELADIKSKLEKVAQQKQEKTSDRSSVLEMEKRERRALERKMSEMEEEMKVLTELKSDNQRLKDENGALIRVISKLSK
inactive: [3] -0.065 | [5] 0.134 | [8] 0.006 | [15] 0.05 | [9] -0.075 | [10] 0.168 | [11] -0.063 | [12] 0.091 | [13] -0.005 | [14] -0.052
active: [6] -0.531

PFN3 (UniProt P60673)
inactive: [1] -0.104 | [2] 0.001 | [4] 0.033 | [6] -0.349 | [7] -0.083 | [8] -0.044 | [15] -0.087 | [10] 0.158 | [13] -0.142 | [14] -0.134

PRR4 (UniProt Q16378)
inactive: [1] 0.047 | [2] -0.145 | [4] -0.027 | [7] 0.05 | [15] 0.032 | [9] 0.012 | [10] 0.009 | [11] 0.229 | [12] -0.176 | [14] 0.302

POLR2M (UniProt Q6EEV4)
inactive: [3] 0.02 | [5] -0.2 | [6] 0.011 | [8] 0.032 | [15] -0.015 | [9] 0.076 | [10] 0.146 | [11] -0.019 | [12] -0.069 | [13] 0.06 | [14] -0.022

PPM1H (UniProt Q9ULR3)
Sequence of UniProt Q9ULR3 (Q9ULR3 whole entry, looked up): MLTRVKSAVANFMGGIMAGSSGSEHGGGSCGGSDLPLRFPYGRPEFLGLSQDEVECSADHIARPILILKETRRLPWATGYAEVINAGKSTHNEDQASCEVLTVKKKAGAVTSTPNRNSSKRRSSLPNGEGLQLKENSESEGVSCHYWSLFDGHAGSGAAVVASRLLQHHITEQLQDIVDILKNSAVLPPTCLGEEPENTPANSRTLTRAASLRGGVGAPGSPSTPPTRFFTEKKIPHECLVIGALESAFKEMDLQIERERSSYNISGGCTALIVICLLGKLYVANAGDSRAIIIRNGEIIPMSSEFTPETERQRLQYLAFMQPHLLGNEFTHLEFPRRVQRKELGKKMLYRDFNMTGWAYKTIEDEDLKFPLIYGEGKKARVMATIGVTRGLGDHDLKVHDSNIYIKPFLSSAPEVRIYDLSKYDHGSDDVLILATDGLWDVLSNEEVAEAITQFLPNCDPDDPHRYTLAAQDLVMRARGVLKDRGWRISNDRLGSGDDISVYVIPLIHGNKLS
inactive: [3] 0 | [5] 0.001 | [6] -0.036 | [8] -0.041 | [15] 0 | [9] -0.07 | [10] -0.004 | [11] 0.206 | [12] -0.05 | [13] -0.045 | [14] -0.002
